Laboratory results taken from PubChem BioAssay AID2284423 (EPA ToxCast).
Results filed as inconclusive are left out. Calls of active or inactive are those of the source. Rule for the calls: active = hit-call score of the fitted dose curve at least 0.9, where 1 is the maximum; inconclusive = response in the unintended direction; inactive = score below 0.9.

system: SRY-box transcription factor 17 (SOX17) Protein Expression, SOX17 (gene 64321); assay: CCTE_Deisenroth_DEVTOX-GLR_Ecto_SOX17: CCTE's DevTox GLR-Ecto Assay Evaluation of SRY-box transcription factor 17 (SOX17) Protein Expression, Deisenroth Lab
Method: CCTE_Deisenroth_DEVTOX-GLR_Ecto assay is a cell-based, multiplex-readout assay that uses RUES2-GLR, a human pluripotent cell line, with measurements taken at 48 hours after chemical dosing in a 384-well microplateCCTE_Deisenroth_DEVTOX-GLR_Ecto_SOX17 is 1 of 4 assay components calculated from the CCTE_Deisenroth_DEVTOX-GLR_Ecto assay and it measures an the percentage of cells in an endoderm state. Using a type of inducible fluorescent protein reporter, gain-of-signal activity can be used to understand changes in gene expression with fluorescent microscopy. The percentage of SOX17+ cells are determined by calculating the number of SOX17+ cells divided by the cell count. To generalize the intended target to other relatable targets, this assay component is annotated to the transcription factor intended target family, where the subfamily is SRY-related HMG-box.Data from the assay component CCTE_Deisenroth_DEVTOX-GLR_Ecto_SOX17 was analyzed as 1 assay endpoint. The endpoint is the percent SOX17+ cell population minus the 0.2% DMSO control in the CCTE_Deisenroth_DEVTOX-GLR_Ecto assay. This assay endpoint can be referred to as a secondary readout since this assay has produced multiple assay endpoints where this one serves as a measure of endoderm differentiation.
All assay protocols are aligned to the DevTox GLR-Endo assay workflow. Cells are seeded into 384-well microplates for 24 hours prior to initiating differentiation in defined media for a total duration of 48 hours. A total of two chemical exposures are administered in 24-hour intervals during the 48-hour differentiation period. At the assay termination point, cells are fixed and stained with a fluorescent dye demarcating the nucleus. High-content imaging is used to acquire brightfield and fluorescent channel images across 5 fields per well. Cell identification and mean biomarker fluorescence intensities are calculated with image analysis software to determine the total cell counts for viability assessment and the biomarker expression frequency for each lineage-dependent assay. A typical experimental design tests a 10-point concentration series (1 nM - 200 uM) for 28 compounds in single technical replicate. Assay plate controls include non-differentiated pluripotent cells (baseline control), lineage-specific differentiated cells (differentiation control), and DMSO solvent exposed differentiated cells (solvent control). Experiments typically comprise a minimum of four experimental replicates (n=4).

| SMILES | AC50 | outcome |
| --- | --- | --- |
| CC1=C(/C=C/C(C)=C/C=C/C(C)=C\C(=O)O)C(C)(C)CCC1 | 183 µM (active) |  |
| O=C1NS(=O)(=O)c2ccccc21 |  | inactive |
| O=C1NC(=O)C(c2ccccc2)(c2ccccc2)N1 |  | inactive |
| CS(=O)(=O)OCCCCOS(C)(=O)=O | 100 µM (active) |  |
| CN(Cc1cnc2nc(N)nc(N)c2n1)c1ccc(C(=O)N[C@@H](CCC(=O)O)C(=O)O)cc1 |  | inactive |
| CC/C(=C(/CC)c1ccc(O)cc1)c1ccc(O)cc1 |  | inactive |
| CCN(CC)CCNC(=O)c1c(C)[nH]c(/C=C2\C(=O)Nc3ccc(F)cc32)c1C | 1.14 µM (active) |  |
| O=C1CCC(N2C(=O)c3ccccc3C2=O)C(=O)N1 (configuration not stated) |  | inactive |
| O=c1[nH]cc(F)c(=O)[nH]1 | 32 µM (active) |  |
| CCCC(CCC)C(=O)O |  | inactive |
| CC1=C(/C=C/C(C)=C/C=C/C(C)=C/C(=O)O)C(C)(C)CCC1 | 171 µM (active) |  |
| CC(C)(c1ccc(O)cc1)c1ccc(O)cc1 |  | inactive |
